Hits are enriched below; roughly 2.5% of the tested compounds scored in any of these assays.
POLK inh: inhibitors of human DNA polymerase kappa; Q9UBT6; purified Pol kappa, fluorescent DNA synthesis assay, 10 min; Potency, µM (series often up to 107 µM), hits mostly inhibitors; 400,000 compounds, 0.53% hits; AID 588579
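Kinetic fluorescence readout at 0 and 10 min followed reaction start with substrate at 50 nM final. Beforehand, enzyme (10 nM Pol kappa) stood 15 min with compound at room temperature; buffer-only wells were negative controls.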
POLH inh: inhibitors of human DNA polymerase eta | recombinant Pol eta, fluorescent DNA replication assay | Potency, µM (doses to about 114 µM), most hits filed as inhibitors | 390,000 compounds, 1.2% hits
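Fluorescent replication assay: 50 nM final substrate added after a 15 min room-temperature compound preincubation with 10 nM enzyme. Signal taken at 0 min and again at 10 min.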
POLI inh: DNA polymerase iota (human) inhibition; Pol iota fluorescent replication assay, 10 min; 390,000 compounds, 1% hits; Potency, µM (highest dose often 115 µM), most hits filed as inhibitors; Q9UNA4
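Fluorescent replication assay read twice, at 0 min and 10 min after adding 50 nM (final) substrate. Enzyme (10 nM) and compounds were first incubated 15 min at room temperature; enzyme-free buffer wells were negative controls.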
WRN helicase inh: blocks human WRN helicase | Q14191 | WRN helicase unwinding, fluorescent forked duplex, kinetic | Potency, µM (series often up to 114 µM), actives largely listed as inhibitors | 360,000 compounds, 0.46% hits | AID 651768; also: nearly all actives have a fitted effect of over 55% in size
Target sequence (Q14191 whole entry, looked up): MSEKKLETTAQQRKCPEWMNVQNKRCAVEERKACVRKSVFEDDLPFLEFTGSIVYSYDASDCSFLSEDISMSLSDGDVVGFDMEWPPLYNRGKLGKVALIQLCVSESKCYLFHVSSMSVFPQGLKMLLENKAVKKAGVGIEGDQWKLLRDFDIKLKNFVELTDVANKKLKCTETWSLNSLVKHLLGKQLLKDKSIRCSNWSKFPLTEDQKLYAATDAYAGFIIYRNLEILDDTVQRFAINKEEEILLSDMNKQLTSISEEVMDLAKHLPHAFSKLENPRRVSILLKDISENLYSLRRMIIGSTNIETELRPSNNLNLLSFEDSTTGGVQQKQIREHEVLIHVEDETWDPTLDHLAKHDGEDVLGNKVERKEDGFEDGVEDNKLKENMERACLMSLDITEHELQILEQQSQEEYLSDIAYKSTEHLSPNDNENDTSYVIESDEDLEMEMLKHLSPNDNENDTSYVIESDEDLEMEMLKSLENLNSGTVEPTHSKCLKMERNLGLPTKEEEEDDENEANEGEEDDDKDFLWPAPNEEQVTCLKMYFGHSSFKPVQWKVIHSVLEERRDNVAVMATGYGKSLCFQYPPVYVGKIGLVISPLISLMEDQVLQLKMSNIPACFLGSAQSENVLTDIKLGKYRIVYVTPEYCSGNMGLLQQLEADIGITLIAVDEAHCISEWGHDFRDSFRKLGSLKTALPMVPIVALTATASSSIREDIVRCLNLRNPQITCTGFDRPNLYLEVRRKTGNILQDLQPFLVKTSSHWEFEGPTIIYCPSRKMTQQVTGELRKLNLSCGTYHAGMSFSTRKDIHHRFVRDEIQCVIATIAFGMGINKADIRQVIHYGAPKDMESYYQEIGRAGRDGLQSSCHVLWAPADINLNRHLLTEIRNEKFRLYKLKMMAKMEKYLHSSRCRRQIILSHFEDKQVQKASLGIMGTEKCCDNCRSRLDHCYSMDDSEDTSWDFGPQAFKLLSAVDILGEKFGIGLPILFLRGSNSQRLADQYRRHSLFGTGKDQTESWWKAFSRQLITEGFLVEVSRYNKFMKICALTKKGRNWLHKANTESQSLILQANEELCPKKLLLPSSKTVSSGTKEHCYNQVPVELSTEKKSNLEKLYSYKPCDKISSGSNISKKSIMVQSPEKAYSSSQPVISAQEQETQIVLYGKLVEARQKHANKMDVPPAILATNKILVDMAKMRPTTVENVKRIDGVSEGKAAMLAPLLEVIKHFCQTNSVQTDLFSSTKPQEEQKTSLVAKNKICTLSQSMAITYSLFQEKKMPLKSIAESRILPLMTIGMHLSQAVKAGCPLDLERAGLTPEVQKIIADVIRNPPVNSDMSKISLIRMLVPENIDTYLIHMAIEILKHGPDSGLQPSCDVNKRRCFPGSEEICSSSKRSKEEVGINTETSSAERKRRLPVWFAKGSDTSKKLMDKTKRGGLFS
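Screening of the MLSMR collection measured strand separation of a quenched forked DNA duplex (100 nM) by 20 nM WRN with 2 mM ATP, all final. Compounds were preincubated with enzyme 15 min at room temperature.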
Pol beta inh: blocks human DNA polymerase beta activity | Pol beta primer extension/strand displacement, fluorescence kinetic | Potency, µM (doses to about 114 µM), actives largely listed as inhibitors | 340,000 compounds, 1.3% hits
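Kinetic readout of DNA synthesis with strand displacement by Pol beta. Compound and 10 nM enzyme sit 15 min at room temperature; 50 nM substrate starts the reaction, read immediately and at 10 min.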
L3MBTL1 block: blocks human L3MBTL1 | AlphaScreen L3MBTL1–H3K9me1 peptide binding | Q9Y468 | 230,000 compounds, 0.66% hits | Potency, µM (doses to about 57.1 µM), actives largely listed as inhibitors | AID 485360; also: nearly all actives have a fitted effect of over 60% in size
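First, the protein-peptide complex forms for 30 min at room temperature (L3MBTL1 50 nM, biotinylated H3K9me1 peptide 75 nM). Next, compounds are pin-transferred and incubated 30 min. Finally, AlphaScreen beads are added and read after 30 min.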
Large screens that a line does not name were inactive; ! = repeats disagree. Calls follow the shape of the dose curve; as a rule, active = well fitted curve in the direction sought with a large enough effect; inconclusive = small, poorly fitted or top-dose-only effect, or another doubt; inactive = no such curve, though single readings can be large; an effect the other way counts as inactive or inconclusive.

CN(C(=O)CN1CCN(c2ccc([N+](=O)[O-])cn2)CC1)c1ccccc1	none (no result: L3MBTL1 block)
N=c1c(C(=O)NCc2ccco2)cc2c(=O)n3ccccc3nc2n1CCc1ccccc1	POLH inh inconclusive, POLI inh inconclusive, Pol beta inh 32µM
COc1ccc(CCNC(=O)CCc2cn(Cc3ccccc3Cl)c3ccccc23)c(OC)c1	none (no result: WRN helicase inh, L3MBTL1 block)
Cc1ccc(C(=O)N/N=C/c2ccoc2)cc1C	POLH inh inconclusive, Pol beta inh 25µM (no result: L3MBTL1 block)
COc1cc(/C=N/Nc2nc(=O)[nH]nc2C)cc([N+](=O)[O-])c1O	none
Cc1ccc(NC(=O)CSc2nc(O)cc(=O)n2-c2ccc(C)cc2)cc1	none (no result: L3MBTL1 block)
CC1CCc2nc3ccc(S(=O)(=O)N4CCC(C(=O)O)CC4)cc3c(C(=O)O)c2C1 (stereo not given)	none
N#Cc1c(-c2ccccc2)cc(-c2ccccc2)nc1SCC(=O)NCC(=O)O	Pol beta inh 50µM
O=C(N/N=C/c1ccoc1)c1cc(Br)ccc1O	POLK inh inconclusive, POLH inh inconclusive, POLI inh 89µM, Pol beta inh 20µM (no result: L3MBTL1 block)
COc1ccc(-c2cc(-c3ccccc3)nc(SC(C)C(=O)O)c2C#N)cc1 (stereo not given)	POLI inh 40µM
Cc1cc(C(=O)CSc2nnnn2C)c(C)n1Cc1ccco1	POLI inh 79µM, Pol beta inh inconclusive
CN(CC(=O)Nc1ccc(Cl)c(C(F)(F)F)c1)C(=O)Cn1cc([N+](=O)[O-])ccc1=O	POLH inh 79.4µM (no result: Pol beta inh)
CC1C(=O)Nc2ccc(S(=O)(=O)N3CCN(c4cccc(C(F)(F)F)c4)CC3)cc2NC1=O (stereo not given)	POLI inh 35.5µM, Pol beta inh inconclusive (no result: L3MBTL1 block)
CCc1nnc(NS(=O)(=O)c2ccc(NC(=S)NC(=O)/C=C/c3ccccc3)cc2)s1	POLH inh 71µM, POLI inh inconclusive, WRN helicase inh inconclusive
O=C(CN1CCCCC1)Nc1nnc(-c2ccc([N+](=O)[O-])cc2)s1	POLH inh 18µM
C=CS(=O)(=O)c1c2cc(OC)ccc2nc2ccc(OC)cc12	POLH inh inconclusive, POLI inh 28µM, WRN helicase inh inconclusive (no result: Pol beta inh, L3MBTL1 block)
COc1ccc(N2CCN(C(=S)Nc3cccc(OC)c3)CC2)cc1	none
CCOC(=O)C1=C(C)N(C)C(=O)NC1c1cc2c(cc1[N+](=O)[O-])OCO2 (stereo not given)	POLK inh inconclusive, POLI inh 2.8µM, Pol beta inh 18µM (no result: L3MBTL1 block)
OCc1ccccc1CNCc1ccccc1	none
COc1cc(NC(=O)COc2ccccc2[N+](=O)[O-])ccc1NC(=O)c1cccs1	POLH inh inconclusive, POLI inh inconclusive, Pol beta inh inconclusive
O=C(CSc1ccc2c(c1)OCCO2)NCc1ccco1	POLK inh inconclusive, POLH inh inconclusive, POLI inh inconclusive, Pol beta inh 40µM
CC(=O)NCc1ccc(C(=O)COC(=O)COc2ccc(Cl)c(C)c2)s1	POLI inh inconclusive (no result: Pol beta inh)
COc1cc(/C=N/S(=O)(=O)c2ccccc2)cc(OC)c1O	none (no result: L3MBTL1 block)
CCN(CC)C(=O)CC(c1ccc(OC)cc1)c1c(OC)cc(OC)c2c(-c3ccccc3)cc(=O)oc12 (stereo not given)	POLK inh 79.4µM, POLI inh inconclusive (no result: POLH inh, WRN helicase inh, Pol beta inh, L3MBTL1 block)
NC(=S)c1ccc[n+]([C@@H]2O[C@@H](COP(=O)([O-])OP(=O)(O)OC[C@H]3O[C@@H](n4cnc5c(N)ncnc54)[C@H](OP(=O)(O)O)[C@H]3O)C(O)C2O)c1 (stereo not given in full)	none (no result: POLK inh, WRN helicase inh, L3MBTL1 block)
Cc1cc(OCC(=O)Nc2ccc(CN3CCOCC3)cc2)c2c(C)cc(=O)oc2c1	POLI inh 50µM (no result: L3MBTL1 block)
CN1CCc2[nH]c3ccc(C(=O)NN)cc3c2C1	POLK inh inconclusive, POLI inh inconclusive, Pol beta inh 40µM (no result: L3MBTL1 block)
CCc1nnc(NS(=O)(=O)c2ccc(NC(=S)NC(=O)/C=C/c3ccc(C(C)C)cc3)cc2)s1	POLH inh 45µM, POLI inh 25µM, WRN helicase inh 89µM, Pol beta inh 45µM
COc1ccc(/C=C2\SC(=S)N(CCC(=O)N3CCCCC3CCO)C2=O)cc1 (stereo not given)	POLK inh inconclusive, POLH inh inconclusive, POLI inh 28µM, Pol beta inh inconclusive (no result: L3MBTL1 block)
CCOC(=O)c1ccc(-c2ccc3c(c2)CCC3)nc1C	none (no result: L3MBTL1 block)
Cc1cc(/C=C2\C=Cc3ccccc32)ccc1N(C)C	none (no result: POLH inh, WRN helicase inh, Pol beta inh, L3MBTL1 block)
CCN(CC)CCCC(C)Nc1c2ccc(Cl)cc2nc2ccc(OC)cc12 (stereo not given)	POLK inh 8.9µM, POLH inh inconclusive, POLI inh 7.9µM, Pol beta inh 16µM (no result: WRN helicase inh, L3MBTL1 block)
COc1ccc2nc3cc(Cl)ccc3c(Nc3cc(C(C)C)c(O)cc3C)c2c1	L3MBTL1 block inconclusive
NC1=NC(=O)/C(=C\c2ccc(-c3ccccc3[N+](=O)[O-])o2)S1	POLK inh inconclusive, POLI inh 20µM (no result: POLH inh, WRN helicase inh, Pol beta inh, L3MBTL1 block)
Cc1ccc(C(=O)NC(C)c2ccc(-n3ccnc3)cc2)c(C)c1 (stereo not given)	none (no result: L3MBTL1 block)
CCN(CC)CCCC(C)Nc1cc(/C=C/c2ccccc2Cl)nc2cc(Cl)ccc12 (stereo not given)	POLI inh 71µM (no result: POLH inh, WRN helicase inh, Pol beta inh, L3MBTL1 block)
COc1ccc(NC(=O)CCc2nnc3ccc(NCc4ccco4)nn23)cc1	none (no result: L3MBTL1 block)
O=C(NC(=S)Nc1cccc(S(=O)(=O)NC2=NCCC2)c1)c1cc(-c2ccco2)nc2ccccc12	POLK inh inconclusive, POLH inh inconclusive, POLI inh 28µM, WRN helicase inh inconclusive, Pol beta inh 40µM, L3MBTL1 block inconclusive
COc1ccc(S(=O)(=O)Nc2cccc3c2O[C@H](CN(C)C(=O)Nc2ccccc2)[C@@H](C)CN([C@H](C)CO)C3=O)cc1	none (no result: Pol beta inh)
Cc1cc(=O)[nH]c(-n2[nH]c3c(c2=O)CCCC3)n1	POLI inh 14.1µM
CC(C)=CCc1c(O)cc2oc3c(CC=C(C)C)c(O)c(O)c(CC=C(C)C)c3c(=O)c2c1O	POLK inh 79.4µM, POLH inh 39.8µM, POLI inh inconclusive, Pol beta inh 44.7µM (no result: L3MBTL1 block)
Cc1ccc(N2CC(C(=O)OCC(=O)Nc3ccc(Cl)cc3)CC2=O)cc1 (stereo not given)	POLI inh 79µM (no result: Pol beta inh)
Cc1nc2scc(C)n2c(=O)c1S(=O)(=O)Nc1ccc(N2CCN(S(C)(=O)=O)CC2)cc1	POLH inh inconclusive, POLI inh 50µM, Pol beta inh inconclusive (no result: L3MBTL1 block)
COc1ccc(-c2nc(SCCOc3ccccc3Cl)n3[nH]c(=O)cc3n2)cc1	none (no result: WRN helicase inh, L3MBTL1 block)
Cc1cc(C=C2C(=O)c3ccccc3C2=O)c(C)n1-c1ccccc1	none
CCOc1ccc(S(=O)(=O)Nc2cc(NS(=O)(=O)c3ccc(OCC)cc3)cc(C(=O)O)c2)cc1	POLK inh 79µM, POLH inh 25µM, POLI inh inconclusive (no result: Pol beta inh)
O=P(O)(c1ccccc1)c1ccccc1O	POLI inh inconclusive
CSc1ccc(C2C(C#N)=C(N)Oc3cc4c(cc32)OCO4)cc1 (stereo not given)	POLK inh 89.1µM (no result: L3MBTL1 block)
CC(=O)Nc1cc2c(cc1C(=O)c1ccccc1)OCCO2	none
CC(C)C[C@@H](CN1CCC[C@H]1CN1C(=O)C(=O)NC[C@@H]1Cc1ccc(O)cc1)N1C[C@H](Cc2ccc(O)cc2)N(CC2CCCCC2)C(=O)C1=O	none (no result: POLK inh, POLH inh, POLI inh, Pol beta inh, L3MBTL1 block)
CC(=O)c1cc(-c2ccc(F)cc2)n(CCC(=O)Nc2cccc(C)n2)c1C	none (no result: L3MBTL1 block)
